Laboratory results taken from PubChem BioAssay (NCI).
The panel holds about 83,000 compounds, 20% with a hit somewhere; the sample as a whole holds those more often.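 Each cell line was grown in a 96-well plate and treated with one concentration of compound for 48 hours. Values below 10 were considered active.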 Active and inactive are the calls of the source.

Legend:
Assay in all cases: NCI-60 one-dose screen, 48 h (100 = growth as untreated, 0 = no growth, -100 = all killed)
Conditions in all cases: 10 µM unless noted
[1] = tested on: NCI-H23 lung
[2] = tested on: NCI-H226 lung
[3] = tested on: NCI-H322M lung
[4] = tested on: HOP-62 NSCLC
[5] = tested on: NCI-H460 lung
[6] = tested on: HOP-92 NSCLC
[7] = tested on: NCI-H522 lung
[8] = tested on: A549/ATCC NSCLC
[9] = tested on: 786-0 renal
[10] = tested on: COLO 205 colon
[11] = tested on: DU-145 prostate
[12] = tested on: K-562 leukemia
[13] = tested on: MALME-3M melanoma
[14] = tested on: MDA-MB-231 breast
[15] = tested on: RXF 393 renal
[16] = tested on: SF-268 CNS
[17] = tested on: SF-295 CNS
[18] = tested on: SF-539 CNS
[19] = tested on: UACC-257 melanoma
[20] = tested on: M14 melanoma

Measured: growth

COc1ccc(C(=O)COc2ccc(/C=C3\Oc4ccc(OC)cc4C3=O)cc2)cc1
inactive: [1] 100% | [2] 89.5% | [3] 100% | [4] 115% | [5] 124% | [6] 63.4% | [8] 105% | [9] 114% | [10] 128% | [11] 116% | [12] 16.8% | [13] 102% | [14] 89.7% | [15] 110% | [16] 121% | [17] 81.9% | [18] 104% | [19] 94% | [20] 110%
active: [7] -29.6%

NC(=O)c1cc(Br)ccc1NC(=O)/C=C/c1ccccc1
active: [7] -24.9% | [10] -4.22% | [11] -5.67% | [18] 9.78%
inactive: [1] 62% | [2] 66.9% | [3] 76.1% | [4] 99% | [5] 17.1% | [6] 57% | [8] 33.2% | [9] 65.7% | [12] 15% | [13] 96.5% | [14] 45.3% | [15] 39.3% | [16] 43.5% | [17] 51.3% | [19] 49.1% | [20] 28.3%

O=C(N=Nc1c(O)[nH]c2ccccc12)c1cc(-c2ccccc2)on1
inactive: [1] 95.8% | [2] 96.8% | [3] 111% | [4] 102% | [5] 102% | [6] 96.2% | [7] 90.7% | [8] 107% | [9] 104% | [10] 122% | [11] 113% | [12] 104% | [13] 100% | [14] 93.1% | [15] 118% | [16] 101% | [17] 98.2% | [18] 97.4% | [19] 106% | [20] 104%

O=C1CC(=NCC(=O)n2c(-c3ccccc3)nc3ccccc32)NN1
inactive: [1] 91.8% | [2] 90.2% | [3] 103% | [4] 89% | [5] 100% | [6] 99.5% | [7] 84.5% | [8] 114% | [9] 107% | [10] 111% | [11] 115% | [12] 111% | [13] 111% | [14] 90.1% | [15] 110% | [16] 102% | [17] 101% | [18] 99.4% | [19] 120% | [20] 104%

COc1ccc(/C=C\c2cc(OC)c(OC)c(OC)c2)cc1OC(=O)c1cccc(Cn2cc(CCOC(=O)[C@H](N)Cc3cn(C)c4ccccc34)nn2)c1
inactive: [1] 29.6% | [2] 19.8% | [3] 50.1% | [4] 44.3% | [6] 61.6% | [7] 18.9% | [8] 19.7% | [9] 15.7% | [13] 65.4% | [14] 42.8% | [15] 34.9% | [16] 23.1% | [17] 14.2% | [19] 68.2%
active: [5] 1.11% | [10] -54.5% | [11] -8.08% | [12] 4.84% | [18] -13.6% | [20] 9.47%

C#Cc1cccc(NC(=O)c2ccccc2NC(=O)CCl)c1
inactive: [1] 64.4% [8.25 µM] | [2] 50.1% [8.25 µM] | [3] 99.3% [8.25 µM] | [4] 75.8% [8.25 µM] | [5] 98.3% [8.25 µM] | [6] 77.4% [8.25 µM] | [7] 10.6% [8.25 µM] | [8] 92.7% [8.25 µM] | [9] 87.5% [8.25 µM] | [10] 114% [8.25 µM] | [11] 96.2% [8.25 µM] | [12] 68.2% [8.25 µM] | [13] 105% [8.25 µM] | [14] 111% [8.25 µM] | [15] 96.7% [8.25 µM] | [16] 68% [8.25 µM] | [17] 103% [8.25 µM] | [18] 93.4% [8.25 µM] | [19] 98.4% [8.25 µM] | [20] 83.3% [8.25 µM]

O=C(COc1cccc(/C=C2\COc3ccccc3C2=O)c1)Nc1nccs1
inactive: [1] 13.4% | [2] 95.4% | [3] 99.3% | [4] 83.3% | [5] 87.9% | [8] 101% | [9] 95.5% | [10] 87.3% | [11] 96.6% | [13] 54.2% | [14] 83.7% | [15] 48.3% | [16] 70.1% | [17] 112% | [18] 83.7% | [19] 86%
active: [6] -3.51% | [7] -30.5% | [12] -80.5% | [20] -78.2%
